In PubChem BioAssay (NCI):
The panel holds about 83,000 compounds, 20% with a hit somewhere; the sample as a whole holds those more often.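 Compound tested at a single concentration for 48 hours in 96-well plates; a percent growth value below 10 was scored as active.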 A number with no mark means an inactive call. Calls of active or inactive are those of the source.

Columns and labels:
Experiment in all cases: NCI-60 one-dose screen, 48 h (100 = growth as untreated, 0 = no growth, -100 = all killed)
Conditions in all cases: 10 µM unless noted
[1] = test system: NCI-H23 lung
[2] = test system: NCI-H226 lung
[3] = test system: NCI-H322M lung
[4] = test system: HOP-62 NSCLC
[5] = test system: NCI-H460 lung
[6] = test system: HOP-92 NSCLC
[7] = test system: NCI-H522 lung
[8] = test system: A549/ATCC NSCLC
[9] = test system: 786-0 renal
[10] = test system: COLO 205 colon
[11] = test system: DU-145 prostate
[12] = test system: K-562 leukemia
[13] = test system: MALME-3M melanoma
[14] = test system: MDA-MB-231 breast
[15] = test system: RXF 393 renal
[16] = test system: SF-268 CNS
[17] = test system: SF-295 CNS
[18] = test system: SF-539 CNS
[19] = test system: M14 melanoma

SMILES	growth [1]	growth [2]	growth [3]	growth [4]	growth [5]	growth [6]	growth [7]	growth [8]	growth [9]	growth [10]	growth [11]	growth [12]	growth [13]	growth [14]	growth [15]	growth [16]	growth [17]	growth [18]	growth [19]
COc1ccc(/C=C(\C#N)c2ccc([N+](=O)[O-])cc2)c2ccccc12	65.3%	16.1%	51.6%	27.1%	64.6%	50.1%	34%	48.7%	34.5%	81.4%	60.9%	44.7%	14.6%	45%	58.3%	39.8%	70.7%	49.4%	65.7%
COC(=O)c1ccc(C)cc1	97.5%	106%	113%	107%	106%	100%	97.5%	103%	103%	106%	103%	102%	108%	107%	106%	97.9%	102%	103%	116%
CCOC(=O)c1cc(/C(=N\O)c2cc(OC)c(OC)c(OC)c2)n2c(C)cccc12	59.3%	78.8%	59.2%	36.2%	15.3%	54.6%	-3.5% (active)	48%	26.3%	21.2%	50.1%	16.8%	44.8%	48.7%	34.5%	43%	11.3%	15.2%	20.8%
COc1ncc(-c2ccc3ncnc(Nc4cccc(Cl)c4)c3c2)cc1N(S(C)(=O)=O)S(C)(=O)=O	71.5%	64.5%	17.4%	79.1%	62.3%	7.62% (active)	52.2%	47.9%	79.5%	77.1%	54.8%	94.2%	44.8%	67.3%	68.8%	73.2%	76%	76.2%	73.7%
O=C1C2=C(C(=O)c3c(O)ccc(O)c31)N(c1cccnc1)Cc1ccccc1O2	-5.92% (active)	19.2%	23.9%	-3.72% (active)	7.48% (active)	-89.9% (active)	-77.9% (active)	31.6%	-86.7% (active)	-60.9% (active)	-96.6% (active)	-9.44% (active)	-80.5% (active)	-68.9% (active)	-78.8% (active)	1.4% (active)	37.9%	-56.1% (active)	-78% (active)
CCCCCCCN(CCCCCCC)C(=N)c1ccc(OC)c2ccccc12	-70.2% (active)	-73.1% (active)	-89% (active)	-85.9% (active)	-92% (active)	-86.6% (active)	-75.2% (active)	-83.7% (active)	-90.7% (active)	-73% (active)	-96.4% (active)	-47.9% (active)	-72% (active)	-77.2% (active)	-94.5% (active)	-91% (active)	-89.9% (active)	-88% (active)	-85.9% (active)
Cc1ccccc1C(=O)c1ccccc1C(=O)O	100%	110%	108%	106%	111%	105%	102%	103%	97.9%	115%	110%	106%	109%	115%	118%	106%	109%	105%	96.3%
O=S(=O)(NCCCNc1cc(-c2cn(-c3ccccc3)nc2-c2cccc(O)c2)ccn1)c1cccc2ccccc12	44.9%	38.7%	44.3%	47.3%	18%	11.8%	44.5%	35.8%	-9.71% (active)	-65.5% (active)	49.7%	1.39% (active)	-1.89% (active)	4.29% (active)	32.1%	39.9%	-19.9% (active)	33.3%	28.2%
CS(=O)(=O)N(c1cc(-c2ccc3ncnc(Nc4cccc(Cl)c4)c3c2)cnc1Cl)S(C)(=O)=O	18.3%	30.1%	-1.94% (active)	19.2%	14.1%	-20.5% (active)	19.6%	9.62% (active)	17.5%	2.1% (active)	21.6%	26.5%	-24.7% (active)	7.55% (active)	-20.1% (active)	24%	-4.24% (active)	-8.58% (active)	21.8%
O=S(=O)(NCCCNc1cc(-c2cn(-c3ccccc3)nc2-c2cccc(O)c2)ccn1)c1ccc(C(F)(F)F)cc1	43.9%	49.6%	49.8%	50.9%	22.2%	29%	69.7%	35.1%	-8.06% (active)	-57.3% (active)	60.8%	3.42% (active)	22.7%	4.73% (active)	24.7%	44.1%	-3.81% (active)	36.7%	23.5%
COc1cc(C(=O)N2CCN(C(=O)c3ccco3)CC2)c(N)cc1OCc1ccccc1	111%	88.4%	91.3%	94.6%	113%	61%	84.4%	93.3%	95.6%	125%	115%	85.3%	107%	101%	89.9%	108%	115%	98.2%	102%
Cc1ccnc2nc(C(=O)OCC(=O)Nc3ccc(-c4ccccc4)cc3)nn12	99.5%	110%	112%	94.5%	119%	69.7%	107%	99.3%	99.8%	104%	109%	61.8%	115%	104%	49.7%	113%	92.7%	95.6%	99.9%
Cc1c(C(=O)NCc2ccccc2)[n+](=O)c2cc(F)ccc2n1[O-]	90.1%	103%	117%	94.8%	109%	64.3%	90.9%	109%	101%	123%	99.8%	214%	114%	111%	33.1%	111%	88.4%	103%	99.5%
CC(=O)/C=C/c1cc2cc(Cl)ccc2[nH]c1=O	87.5%	85.1%	90.5%	68%	78.5%	94.5%	75.2%	85.2%	74.5%	98.8%	69.8%	50.5%	97.2%	84%	79.1%	81.2%	96.9%	85.4%	91.2%
Cc1ccc2nc(-c3c(CCCO)noc3N)[nH]c(=O)c2c1	130%	99.9%	89.6%	103%	108%	65.7%	103%	101%	98.6%	121%	117%	68%	96.6%	105%	153%	111%	99.6%	97.3%	107%
CCN(Cc1ccc(CN(CC)C(=O)C(Cl)(Cl)Cl)cc1)C(=O)C(Cl)(Cl)Cl	67.6%	83.9%	118%	98.2%	86.7%	33.1%	74%	79.2%	72.6%	95.7%	97.7%	27%	68.4%	98.2%	101%	80.5%	76.4%	101%	89.9%
CC(C)N(Cc1ccc(CN(C(=O)CCl)C(C)C)cc1)C(=O)CCl	19.8%	-2.93% (active)	94.6%	-27.7% (active)	35.8%	-65.4% (active)	-75.6% (active)	57.4%	-85.1% (active)	-54.3% (active)	12%	14%	-63.2% (active)	-2.71% (active)	45.6%	-50.7% (active)	28.2%	-84% (active)	1.15% (active)
